Values without a mark were called inactive.
How the values were obtained:
Details in all cases: 60 µM; 5 days; temperature: 20 °C
[1] = tested on: Meloidogyne hapla J2; test: proportion of mobile M. hapla J2 relative to DMSO control (fraction of DMSO control); higher = more viable, less nematicidal, active = 0.7 or less
Summary of the method: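 Sealed 96-well plates, each well holding around 25 M. hapla J2 in distilled water with compound pinned to 60 µM final (0.6% v/v DMSO), were shaken at 200 rpm for 5 days at 20 °C. Then 2 µL of 1 M NaOH was added to each well. Microscope-scored mobility was normalised to the mean of DMSO-only wells from the same plate. Eight such wells were on each plate, and the two biological replicates were averaged.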

[2] = tested on: Ditylenchus dipsaci; test: proportion of mobile D. dipsaci (mixed stage) relative to DMSO control (fraction of DMSO control); higher = more viable, less nematicidal, active = 0.86 or less; extreme values may be limits of the assay
Summary of the method: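 Mobility, expressed relative to DMSO controls, is the mean of two biological replicates. The test organisms were D. dipsaci grown on pea plants in Gamborg B-5 agar and extracted into water by filter funnel, with about 20 added per well of a 96-well plate in distilled water. Compound was pinned to 60 µM final (0.6% v/v DMSO), plates were sealed and shaken at 200 rpm for 5 days at 20 °C, and mobile worms were scored under a microscope once 2 µL 1 M NaOH had been added.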

[3] = tested on: Caenorhabditis elegans dauer (daf-2(e1370)); test: proportion of mobile C. elegans dauer larvae relative to DMSO control (fraction of DMSO control); higher = more viable, less nematicidal, active = 0.63 or less; extreme values may be limits of the assay
Summary of the method: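 The proportion of mobile worms, relative to DMSO wells, was scored by dissection microscope and averaged over two biological replicates. Worms were C. elegans dauers, about 20 per well in liquid NGM in 96-well plates, generated from synchronized larvae on MYOB plates with E. coli OP50 at 25 °C for 48 h. They were treated with compound pinned to 60 µM final (0.6% v/v DMSO) and kept in sealed plates shaken at 200 rpm for 5 days at 20 °C.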

Row | Structure (SMILES) | proportion of mobile M. hapla J2 [1] | proportion of mobile D. dipsaci [2] | proportion of mobile C. elegans dauer larvae [3]
1 | Cc1ccc(OC(C)c2nc(-c3cccnc3)no2)cc1 (configuration not stated) | 1.03 | 1 | 
2 | COc1ccc(-c2nnc(SCC(=O)Nc3cccc(Cl)c3Cl)o2)cc1 | 0.932 | 1 | 
3 | CCOc1ccc(NC(=O)CSc2nnc(-c3ccncc3)o2)cc1 | 0.897 | 1 | 1
4 | Cc1ccc(C)c(-c2nc(-c3ccncc3)no2)c1 | 1.09 | 1 | 
5 | COc1ccc(-c2nnc(SCC(=O)Nc3ccc(Cl)cc3C)o2)cc1 | 0.709 | 1 | 
6 | Cc1ccc(-c2nnc(SCc3ccccc3)o2)cc1 | 0.256 (active) | 0.889 | 
7 | COc1ccccc1-c1nc(-c2ccc(Br)cc2)no1 | 1.04 | 1 | 1
8 | COc1ccc(-c2nnc(SCC(=O)Nc3ccc(C)cc3Br)o2)cc1 | 1.01 | 1 | 
9 | O=C(CSc1nnc(-c2ccc(Br)cc2)o1)NC1CCCCC1 | 1.04 | 1 | 
10 | COc1ccc(NC(=O)CSc2nnc(-c3ccccc3C)o2)cc1 | 0.838 | 1 | 1
11 | COc1ccccc1-c1nnc(SCC(=O)Nc2ccccc2Cl)o1 | 0.973 | 1 | 
12 | Cc1cc(Cl)ccc1OCc1nc(-c2ccncc2)no1 | 1.02 | 1 | 
13 | CC(Sc1nnc(-c2ccccc2)o1)C(=O)Nc1nccs1 (configuration not stated) | 1 | 1 | 1
14 | CC(C)Oc1ccc(-c2nc(-c3ccccc3)no2)cc1 | 0.993 | 1 | 

Source: the supplement of paper PMC11219838
